{"source": "ChEMBL document CHEMBL4513146", "about": "“CO-ADD screening of Karazin Kharkiv National University (Ukraine) compounds”", "note": "Measured potencies and affinities stand elsewhere.", "data": [{"system": "Staphylococcus aureus", "conditions": "Concentration 32 ug.mL-1;; ASSAY_TEST Inhibition of Bacterial Growth; detection method Absorption (OD600); MEDIA CAMHB; plate type 384well; NBS; CORNING #3640; time 18 hr", "units": {"Inhibition": "%"}, "values": [{"smiles": "O=c1n(Cc2nc(-c3ccc(F)cc3)no2)nc2ccc(-c3ccccc3)nn12", "Inhibition": 3.21}, {"smiles": "CC(C)Sc1ccc2nn(CC(=O)Nc3ccc(Cl)cc3F)c(=O)n2n1", "Inhibition": 9.58}, {"smiles": "CCCn1c(=O)c2sccc2n2c(=O)n(CC(=O)c3cc(C)ccc3C)nc12", "Inhibition": 7.83}, {"smiles": "O=C(CSc1nnc2ccc(C(=O)Nc3cccc(F)c3)cn12)Nc1ccc(F)c(F)c1", "Inhibition": 8.43}, {"smiles": "Cc1cc(C)cc(Nc2nc(C)cc3nn(CC(=O)Nc4cc(F)ccc4F)c(=O)n23)c1", "Inhibition": 10.55}, {"smiles": "CC(C)c1nnc2c(SCC(=O)N3CCN(c4ccc(F)cc4)CC3)nc3ccccc3n12", "Inhibition": 10.21}, {"smiles": "Cc1ccc(N(Cc2cccc(C)c2)S(=O)(=O)c2cccn3c(C)nnc23)cc1", "Inhibition": -2.01}, {"smiles": "CCCCN(CC)C(=O)CSc1nnc2c(=O)n(Cc3ccccc3F)ccn12", "Inhibition": 1.71}, {"smiles": "Cc1ccc(C)c(NC(=O)Cn2nc3c(Sc4ccccc4)nccn3c2=O)c1", "Inhibition": 6.23}, {"smiles": "COc1ccc(NC(=O)c2ccc3nn(CC(=O)Nc4ccc(C(C)=O)cc4)c(=O)n3c2)cc1", "Inhibition": 15.44}, {"smiles": "N#Cc1ccc(NC(=O)Cn2nc3c(SC4CCCCC4)nccn3c2=O)cc1", "Inhibition": 7.35}, {"smiles": "Cc1ccc(N(CC(=O)OC(C)(C)C)S(=O)(=O)c2ccc3nnc(C)n3c2)cc1", "Inhibition": 2.37}, {"smiles": "O=C(Cn1nc2c(SC3CCCCC3)nccn2c1=O)Nc1cccc(Br)c1", "Inhibition": -4.73}, {"smiles": "COc1cccc(-n2ccn3c(SC(C)C(=O)c4ccc(C)c(C)c4)nnc3c2=O)c1", "note": "(stereo not drawn)", "Inhibition": 13.98}, {"smiles": "COc1ccc(NC(=O)Cn2nc3ccc(SC(C)(C)C)nn3c2=O)cc1OC", "Inhibition": 4.97}, {"smiles": "Cc1ccc(Oc2nccn3c(=O)n(CC(=O)Nc4ccc(F)cc4F)nc23)cc1", "Inhibition": 19.59}, {"smiles": "O=c1c2nn(Cc3ccccc3F)c(=O)n2ccn1-c1ccccc1", "Inhibition": 4.1}, {"smiles": "Cc1ccc(Sc2nccn3c(=O)n(CC(=O)Nc4ccc(Br)cc4C)nc23)c(C)c1", "Inhibition": -15.15}, {"smiles": "C=Cc1ccc(CN(c2cccc(F)c2)S(=O)(=O)c2ccc3nnc(C)n3c2)cc1", "Inhibition": 2.75}, {"smiles": "Cc1cccc(Sc2nccn3c(=O)n(CC(=O)N4CCN(c5ccccc5)CC4)nc23)c1", "Inhibition": 12.14}, {"smiles": "O=C(Cn1nc2c(SC3CCCCC3)nccn2c1=O)N1CCN(c2ccccc2)CC1", "Inhibition": 2.31}, {"smiles": "CCc1nnc2c(S(=O)(=O)N(Cc3cccc(F)c3)c3cccc(C)c3)cccn12", "Inhibition": 12.77}, {"smiles": "CCOc1ccc(NC(=O)Cn2nc3ccc(Sc4cccc(F)c4)nn3c2=O)cc1", "Inhibition": 2.36}, {"smiles": "Cn1c(=O)c2ccc(C(=O)NC3CCCC3)cc2n2c(SCc3c(F)cccc3Cl)nnc12", "Inhibition": 12.53}, {"smiles": "Cc1cc2nn(CC(=O)Nc3cc(F)ccc3F)c(=O)n2c(Nc2ccc(C)c(F)c2)n1", "Inhibition": 0.88}, {"smiles": "O=C(Cn1nc2ccc(-c3ccccc3)nn2c1=O)Nc1ccc(Cl)c(C(F)(F)F)c1", "Inhibition": 6.21}, {"smiles": "CCCc1nnc2c(=O)n(CC(=O)Nc3ccc4c(c3)OCCO4)c3ccccc3n12", "Inhibition": 2.35}, {"smiles": "COc1ccccc1-n1ccn2c(SCC(=O)NCc3ccc(Cl)cc3)nnc2c1=O", "Inhibition": 12.53}, {"smiles": "N#Cc1cccc(NC(=O)CSc2nnc3c4cc(-c5ccccc5)nn4ccn23)c1", "Inhibition": 2.79}, {"smiles": "COc1ccc(NC(=O)Cn2nc3c4cc(-c5ccc(C)c(C)c5)nn4ccn3c2=O)cc1", "Inhibition": 11.77}, {"smiles": "CCOC(=O)c1ccccc1NC(=O)CSc1nc2ccccc2n2c(C(C)C)nnc12", "Inhibition": 6}, {"smiles": "Cc1cc2nn(CC(=O)Nc3ccccc3)c(=O)n2c(Nc2ccc(C)c(F)c2)n1", "Inhibition": 8.29}, {"smiles": "CCC(C)NC(=O)Cn1nc2n(CCC(C)C)c(=O)c3sccc3n2c1=O", "note": "(stereo not drawn)", "Inhibition": -2.65}, {"smiles": "O=c1c2nn(Cc3ccc([N+](=O)[O-])cc3)c(=O)n2ccn1-c1ccccc1", "Inhibition": 12.75}, {"smiles": "CC(C)CCNC(=O)Cn1nc2n(Cc3cccs3)c(=O)c3sccc3n2c1=O", "Inhibition": 3.31}, {"smiles": "O=C(Cn1nc2ccc(-c3ccc(Cl)cc3)nn2c1=O)N1CCN(c2ccccc2)CC1", "Inhibition": -1.88}, {"smiles": "CC(C)c1ccc(N(Cc2cccc(Cl)c2)S(=O)(=O)c2cccn3cnnc23)cc1", "Inhibition": -3.13}, {"smiles": "Cn1c(=O)c2ccc(C(=O)NC3CCCCC3)cc2n2c(=O)n(Cc3cccc(C(F)(F)F)c3)nc12", "Inhibition": 12.74}, {"smiles": "COC(=O)c1ccccc1NC(=O)Cn1nc2c(Oc3ccccc3)nccn2c1=O", "Inhibition": 8.3}]}, {"system": "Escherichia coli", "conditions": "Concentration 32 ug.mL-1;; ASSAY_TEST Inhibition of Bacterial Growth; detection method Absorption (OD600); MEDIA CAMHB; plate type 384well; NBS; CORNING #3640; time 18 hr", "units": {"Inhibition": "%"}, "values": [{"smiles": "O=c1n(Cc2nc(-c3ccc(F)cc3)no2)nc2ccc(-c3ccccc3)nn12", "Inhibition": -3.67}, {"smiles": "CC(C)Sc1ccc2nn(CC(=O)Nc3ccc(Cl)cc3F)c(=O)n2n1", "Inhibition": -1.02}, {"smiles": "CCCn1c(=O)c2sccc2n2c(=O)n(CC(=O)c3cc(C)ccc3C)nc12", "Inhibition": 0.58}, {"smiles": "O=C(CSc1nnc2ccc(C(=O)Nc3cccc(F)c3)cn12)Nc1ccc(F)c(F)c1", "Inhibition": 1.09}, {"smiles": "Cc1cc(C)cc(Nc2nc(C)cc3nn(CC(=O)Nc4cc(F)ccc4F)c(=O)n23)c1", "Inhibition": 0.49}, {"smiles": "CC(C)c1nnc2c(SCC(=O)N3CCN(c4ccc(F)cc4)CC3)nc3ccccc3n12", "Inhibition": -1.94}, {"smiles": "Cc1ccc(N(Cc2cccc(C)c2)S(=O)(=O)c2cccn3c(C)nnc23)cc1", "Inhibition": -15.69}, {"smiles": "CCCCN(CC)C(=O)CSc1nnc2c(=O)n(Cc3ccccc3F)ccn12", "Inhibition": -7.34}, {"smiles": "Cc1ccc(C)c(NC(=O)Cn2nc3c(Sc4ccccc4)nccn3c2=O)c1", "Inhibition": -5.56}, {"smiles": "COc1ccc(NC(=O)c2ccc3nn(CC(=O)Nc4ccc(C(C)=O)cc4)c(=O)n3c2)cc1", "Inhibition": -1.93}, {"smiles": "N#Cc1ccc(NC(=O)Cn2nc3c(SC4CCCCC4)nccn3c2=O)cc1", "Inhibition": -8.54}, {"smiles": "Cc1ccc(N(CC(=O)OC(C)(C)C)S(=O)(=O)c2ccc3nnc(C)n3c2)cc1", "Inhibition": -3.61}, {"smiles": "O=C(Cn1nc2c(SC3CCCCC3)nccn2c1=O)Nc1cccc(Br)c1", "Inhibition": -7.3}, {"smiles": "COc1cccc(-n2ccn3c(SC(C)C(=O)c4ccc(C)c(C)c4)nnc3c2=O)c1", "note": "(stereo not drawn)", "Inhibition": 1.22}, {"smiles": "COc1ccc(NC(=O)Cn2nc3ccc(SC(C)(C)C)nn3c2=O)cc1OC", "Inhibition": 2.49}, {"smiles": "Cc1ccc(Oc2nccn3c(=O)n(CC(=O)Nc4ccc(F)cc4F)nc23)cc1", "Inhibition": -0.38}, {"smiles": "O=c1c2nn(Cc3ccccc3F)c(=O)n2ccn1-c1ccccc1", "Inhibition": -4.13}, {"smiles": "Cc1ccc(Sc2nccn3c(=O)n(CC(=O)Nc4ccc(Br)cc4C)nc23)c(C)c1", "Inhibition": -16.85}, {"smiles": "C=Cc1ccc(CN(c2cccc(F)c2)S(=O)(=O)c2ccc3nnc(C)n3c2)cc1", "Inhibition": -8.1}, {"smiles": "Cc1cccc(Sc2nccn3c(=O)n(CC(=O)N4CCN(c5ccccc5)CC4)nc23)c1", "Inhibition": -10.39}, {"smiles": "O=C(Cn1nc2c(SC3CCCCC3)nccn2c1=O)N1CCN(c2ccccc2)CC1", "Inhibition": 0.18}, {"smiles": "CCc1nnc2c(S(=O)(=O)N(Cc3cccc(F)c3)c3cccc(C)c3)cccn12", "Inhibition": -0.95}, {"smiles": "CCOc1ccc(NC(=O)Cn2nc3ccc(Sc4cccc(F)c4)nn3c2=O)cc1", "Inhibition": -8.51}, {"smiles": "Cn1c(=O)c2ccc(C(=O)NC3CCCC3)cc2n2c(SCc3c(F)cccc3Cl)nnc12", "Inhibition": 0.61}, {"smiles": "Cc1cc2nn(CC(=O)Nc3cc(F)ccc3F)c(=O)n2c(Nc2ccc(C)c(F)c2)n1", "Inhibition": -8.4}, {"smiles": "O=C(Cn1nc2ccc(-c3ccccc3)nn2c1=O)Nc1ccc(Cl)c(C(F)(F)F)c1", "Inhibition": -6.69}, {"smiles": "CCCc1nnc2c(=O)n(CC(=O)Nc3ccc4c(c3)OCCO4)c3ccccc3n12", "Inhibition": -7.37}, {"smiles": "COc1ccccc1-n1ccn2c(SCC(=O)NCc3ccc(Cl)cc3)nnc2c1=O", "Inhibition": -3.51}, {"smiles": "N#Cc1cccc(NC(=O)CSc2nnc3c4cc(-c5ccccc5)nn4ccn23)c1", "Inhibition": -3.47}, {"smiles": "COc1ccc(NC(=O)Cn2nc3c4cc(-c5ccc(C)c(C)c5)nn4ccn3c2=O)cc1", "Inhibition": -2.93}, {"smiles": "CCOC(=O)c1ccccc1NC(=O)CSc1nc2ccccc2n2c(C(C)C)nnc12", "Inhibition": -2.48}, {"smiles": "Cc1cc2nn(CC(=O)Nc3ccccc3)c(=O)n2c(Nc2ccc(C)c(F)c2)n1", "Inhibition": -1.41}, {"smiles": "CCC(C)NC(=O)Cn1nc2n(CCC(C)C)c(=O)c3sccc3n2c1=O", "note": "(stereo not drawn)", "Inhibition": -5.43}, {"smiles": "O=c1c2nn(Cc3ccc([N+](=O)[O-])cc3)c(=O)n2ccn1-c1ccccc1", "Inhibition": -1.5}, {"smiles": "CC(C)CCNC(=O)Cn1nc2n(Cc3cccs3)c(=O)c3sccc3n2c1=O", "Inhibition": -5.47}, {"smiles": "O=C(Cn1nc2ccc(-c3ccc(Cl)cc3)nn2c1=O)N1CCN(c2ccccc2)CC1", "Inhibition": -5.05}, {"smiles": "CC(C)c1ccc(N(Cc2cccc(Cl)c2)S(=O)(=O)c2cccn3cnnc23)cc1", "Inhibition": -8.14}, {"smiles": "Cn1c(=O)c2ccc(C(=O)NC3CCCCC3)cc2n2c(=O)n(Cc3cccc(C(F)(F)F)c3)nc12", "Inhibition": -0.17}, {"smiles": "COC(=O)c1ccccc1NC(=O)Cn1nc2c(Oc3ccccc3)nccn2c1=O", "Inhibition": -3.16}]}]}
